Screening data deposited in PubChem by National Center for Advancing Translational Sciences (NCATS).
FLuc inh: qHTS Assay for Inhibitors of Firefly Luciferase; Luciferin 4-monooxygenase (Photinus pyralis), P08659; purified firefly luciferase, luminescence, 8 min; Potency, µM (titrated, usually from 57.1 µM), without a hit: at the highest dose activity change, negative = inhibition, actives largely listed as inhibitors; 2.2% of 72,000 active; AID 411, 2009; active = well fitted inhibition curve with a large enough effect; inconclusive = small, poorly fitted or top-dose-only effect; also: nearly all actives have a fitted effect of over 40% in size
Target sequence (P08659 whole entry, looked up): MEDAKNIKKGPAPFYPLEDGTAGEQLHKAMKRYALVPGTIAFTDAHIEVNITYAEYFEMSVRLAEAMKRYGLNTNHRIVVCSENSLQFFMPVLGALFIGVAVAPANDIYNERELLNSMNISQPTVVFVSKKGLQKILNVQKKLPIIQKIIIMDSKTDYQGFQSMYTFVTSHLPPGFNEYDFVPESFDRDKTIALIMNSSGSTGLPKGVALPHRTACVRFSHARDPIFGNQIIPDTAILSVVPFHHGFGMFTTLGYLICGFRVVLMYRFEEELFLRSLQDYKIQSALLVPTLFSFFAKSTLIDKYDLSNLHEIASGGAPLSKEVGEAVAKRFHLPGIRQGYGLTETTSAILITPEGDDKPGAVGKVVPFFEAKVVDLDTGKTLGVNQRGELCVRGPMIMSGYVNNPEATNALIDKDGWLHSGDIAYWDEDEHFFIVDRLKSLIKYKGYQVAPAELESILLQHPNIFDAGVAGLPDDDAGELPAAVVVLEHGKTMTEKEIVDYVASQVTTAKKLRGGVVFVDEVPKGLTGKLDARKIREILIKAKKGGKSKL
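Firefly luciferase (PKLight detection mix) with 10 uM ATP in pH 7.2 imidazole buffer (KCl, MgCl2, Tween 20, BSA). Compounds tested across a concentration series (qHTS). Luminescence read after 8 min at ambient temperature.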
PK Bst: Pyruvate Kinase. 1.2% of 51,000 active. Potency, µM. purified pyruvate kinase, luminescence ATP production; ribose 5-phosphate activator present at AC10; in the data active = potency below about 11 µM; inconclusive = mostly about 12 µM to 25 µM;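 the screen sought inhibitors and activators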;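 also: scaled between full activation by ribose 5 phosphate and full inhibition by luteolin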
The depositor's hits bear a star; i = inactive; ? = inconclusive; . = not tested or not shown; [ ] = another dose, or the depositor's remark. An excerpt weighted towards active compounds, which were near 2.5% of everything screened. Unless noted, % is scaled to controls: 0 for no effect and ±100 for the full control effect; potency is read from the fitted curve at half-maximal effect.

SMILES	FLuc inh	PK Bst
O=C(O)CCc1nn2cc(-c3ccccc3)nc2[nH]c1=O	-1%[25.5 µM]	>26
CCOC(=O)c1ccccc1NC1c2ccccc2C(=O)N1C1CCN(C(=O)OCC)CC1 (centres undefined)	2%	.
O=C(CC(SCCO)c1ccc2c(c1)OCO2)c1ccco1 (centres undefined)	-20%	.
CCOc1ccc2nc(N3CCCC(C(=O)NCCCN4CCOCC4)C3)sc2c1 (centres undefined)	25µM*	.
O=C(c1cc2c(s1)-c1ccccc1OC2)N1CCN(c2ccccn2)CC1	1%	.
CCOC(=O)COc1ccc(S(=O)(=O)N2CCc3ccccc3C2)cc1	0%	>57
Cc1ccc2nc(-c3ccc(NC(=O)c4ccc(N)cc4)c(S(=O)(=O)O)c3)sc2c1	-29%[11.4 µM]	.
O=c1c2ccccc2nc2sc3ccccc3n12	-14%	6.8*
Cc1ccc2[nH]c3c(c2c1)CCc1cn[nH]c1-3	-6%	8.7*
CC(=O)Nc1ccc(O)cc1	-1%	.
CCOc1ccc(NC(=O)c2cnsn2)cc1	16µM*	?
CCOC(=O)C1CCN(c2nc3ccccc3nc2C(C#N)C(=O)OC(C)COC)CC1 (centres undefined)	2%[25.5 µM]	5.6*
CCNc1nc(C)nc2c1oc1ccccc12	1%	>57
CN1C(=O)CSc2ccc(NC(=O)N3CCN(c4ccccn4)CC3)cc21	-4%	>57
Cc1ccc(C2CC(=O)Nc3sc(C(N)=O)c(N)c32)cc1 (centres undefined)	-2%	>57
O=S(=O)(c1ccccc1)c1nc(-c2ccco2)oc1N1CCCCCC1	-1%	>57
CCc1cccc(CC)c1N(COC)C(=O)Cn1nnc2ccccc21	-1%[25.5 µM]	6.7*
O=C(N1CCOCC1)N1CCC(n2nnc3ccccc32)CC1	0%	>57
CN(C)S(=O)(=O)c1cccc(C(=O)Nc2cc(Cl)ccc2O)c1	13µM*	i
CCC(NC(=O)Cn1cnc2c(=O)n(C)c(=O)n(C)c21)c1ccccc1 (centres undefined)	1%	>57
N#CC1=C(N)NC(SCc2ccccc2)=C(C#N)C12CCCCC2	-1%	.
COc1nc(-c2ccccc2)ccc1-c1noc(-c2cccs2)n1	-2%	>57
OCc1ccccc1OCCOc1ccc(Cl)c2cccnc12	-10%	3.5*
COc1ccccc1NC=C1C(=O)OC(C)(C)OC1=O	16µM*	.
COc1ccc(-n2nc3cc(C)c(N)c(Br)c3n2)cc1	4µM*	3.4*
SMILES	FLuc inh	PK Bst
CCOC(=O)CS(=O)(=O)c1nc(-c2ccc(F)cc2)cc(C(F)(F)F)n1	-5%	5.5*
COc1ccc(OCc2cccc(C(=O)O)c2)cc1	2µM*	1.2*
CCCCOc1ccc(-c2nnc(N)s2)cc1	-15%[25.5 µM]	i
CC1(C)Cc2c(sc(NC(=O)c3ccco3)c2C#N)CO1	7.9µM*	?
O=C(CSc1nc2ccccc2c(=O)n1CCCO)NCc1ccccc1	3%	>57
CC1=CC(C)(C)N=C(Nc2ccc(C)cc2)S1	0%	>57
CC(=O)C1=C(Nc2ccc(C)cc2)CC(C)(O)C(C(C)=O)C1c1ccco1 (centres undefined)	2%	>57
CCN1c2ccccc2NC2N=C(OC)C(c3ccccc3)C21 (centres undefined)	-1%	.
COc1ccc(CSc2nnnn2Cc2ccccc2)cc1OC	-1%	.
CN1[C@H](CC(=O)c2ccccc2)CCC[C@H]1C[C@@H](O)c1ccccc1	2%[11.4 µM]	.
Cc1cccc(OCC(=O)Nc2ccc3c(c2)OCCO3)c1	13µM*	i
O=C(Nc1cccc(-c2nc3cc(Cl)ccc3o2)c1)C1CCCO1 (centres undefined)	-11%	i
Cc1nc2ccccc2c(=O)n1/N=C/c1cn(-c2ccccc2)nc1-c1cccs1	3.2µM*	.
COc1cc2c(cc1NC(=O)COC(=O)C1CC(=O)N(Cc3ccco3)C1)oc1ccccc12 (centres undefined)	2%	>57
CCOc1ccc(-c2cnc(SCC(N)=O)nc2N)cc1	0%	10*
COCC(=O)Nc1nc2ccc(C)cc2s1	20µM*	i
O=C(c1cccnc1NCc1ccc(F)cc1)N1CCOCC1	5%	>57
O=C(COc1ccccc1Cl)Nc1ccc2c(c1)OCCO2	10µM*	.
CCOc1ccc(NC(=O)C2CC(=O)N3CCCN=C3S2)cc1 (centres undefined)	1%	>57
COc1ccc(Cc2nn3c(Cn4nnc5ccccc54)nnc3s2)cc1	16µM*	.
Cc1ccc(C2CC(c3ccco3)n3ncnc3N2)cc1 (centres undefined)	2%	.
c1ccc2nc(-c3nc4ccccc4[nH]3)ccc2c1	0.79µM*	0.54*
COc1ccc(NC(=O)Nc2cccs2)cc1OC	25µM*	i
N#Cc1cc2sc3nc4ccccc4n3c2cc1C#N	0%	>57
COc1ccc(/C(O)=C2/C(=O)C(=O)N(CCN3CCOCC3)C2c2ccccn2)cc1OC (centres undefined)	-1%[25.5 µM]	>26
SMILES	FLuc inh	PK Bst
O=C(NCCN1CCOCC1)c1cccs1	-1%	>57
CC1N/C(=C\C(=O)c2ccccc2)N(O)C1(C)C (centres undefined)	13µM*	i
COc1ccc(-c2noc(CCC(=O)Nc3cc(Cl)c(OC)cc3OC)n2)cc1	16µM*	>57
CCn1ccnc1C(O)c1cccc(OC)c1 (centres undefined)	-1%	.
Cc1ccc(C(=O)Nc2nc3ccccc3c(=O)s2)cc1	?	6.8*
CSc1nc2[nH]c3c(c2c2ncnn12)CCCC3	-4%[25.5 µM]	0.42*
O=c1oc2ccc(Br)cc2cc1-c1nc2ccccc2o1	-2%	>57
Cc1cc(N2CCCN(C)CC2)nc2cc(Cl)ccc12	-2%	.
CCN1C(=O)CSc2ccc(C(=O)NC3CCCCC3)cc21	-4%	>57
CC(=O)c1ccc(O)c(CN(C2CCCCC2)C2CCCCC2)c1O	0%[11.4 µM]	.
COc1ccc(-c2csc(NCc3ccco3)n2)cc1C	7.9µM*	.
N=C1C(c2ccc(Br)cc2)=C(O)C2CCc3ccccc3N12 (centres undefined)	-1%	3*
Cc1occc1C(=O)Nc1ccccc1C(=O)O	-11%	.
Cc1ccc(-c2ccccc2NC(=O)C2C3C=CC(C3)C2C(=O)O)o1 (centres undefined)	-4%[25.5 µM]	>26
CCOc1ccc2nc(NC(=O)CS(=O)(=O)c3ccccc3)sc2c1	-24%	>57
c1ccc(CSc2nnnn2-c2cccc3ccccc23)nc1	3%	7.4*
COC(=O)c1ccc(CSc2nc3ccccc3o2)cc1	16µM*	i
CN(C)c1ccc(-c2nccc(Nc3ccc(F)cc3)n2)cc1	-9%[2.29 µM]	.
O=C(Cc1cccs1)N1CCC(c2nc3c(nnn3Cc3ccccc3Cl)c(=O)[nH]2)CC1	3%	>57
CCN(CC)c1ccc(NC(=O)C(C)C)cc1	-1%	>57
Cc1cc(C(=O)OCC(=O)N2CCOCC2)c2ccccc2n1	4%	>57
O=C(COc1ccc(S(=O)(=O)N2CCCC2)cc1Cl)Nc1ccc2c(c1)OCO2	2%	>57
C=CC[C@@H]1C=C[C@@H](O/N=C(/C)CCC(=O)OC[C@@H]2O[C@H](C#Cc3ccccc3)C=C[C@@H]2Oc2ccc(C)cc2)[C@@H](CO)O1	2%[11.4 µM]	.
CCCCOc1cc(C(=O)NCCN(CC)CC)c2ccccc2n1	-1%[25.5 µM]	>26
Cc1ccc(-c2nnn(CC(=O)N3CCN(c4nc5ccccc5s4)CC3)n2)cc1	-1%	>57
SMILES	FLuc inh	PK Bst
C(=N\n1cnnc1)/c1ccc2c(c1)OCO2	2%	.
CC(C)COC(=O)c1ccc(NC(=O)C2C3CCC(C3)C2C(=O)O)cc1 (centres undefined)	-5%	.
CC1(C)CC(=O)C2=C(C1)OC(N)=C(C#N)C2C1C=CCCC1 (centres undefined)	-3%[25.5 µM]	>11
O=C(Nc1ncc2c(n1)CC(c1ccccc1)CC2=O)c1ccco1 (centres undefined)	1%	>57
COc1ccc(S(=O)(=O)N2CCn3c2nc2ccccc23)cc1	0%	>57
O=C(CCc1nc2ccccc2[nH]1)Nc1ccccc1	-2%	>57
Nc1ccc2oc(-c3cccc(Br)c3)nc2c1	7.9µM*	.
